An excerpt weighted towards active compounds, which were near 3.1% of everything screened.
Tau fibril ThT = qHTS for Inhibitors of Tau Fibril Formation, Thioflavin T Binding. recombinant tau K18 P301L, heparin-induced fibrillization, ThT fluorescence. Potency, µM (doses to about 57.4 µM), without a hit: at the highest dose activity, negative = inhibition, hits mostly inhibitors. 270,000 tested, 2.1% active. AID 1460, 2008; also: nearly all actives have a fitted effect of over 55% in size
Target sequence (P10636 561-689 P618L limits assumed): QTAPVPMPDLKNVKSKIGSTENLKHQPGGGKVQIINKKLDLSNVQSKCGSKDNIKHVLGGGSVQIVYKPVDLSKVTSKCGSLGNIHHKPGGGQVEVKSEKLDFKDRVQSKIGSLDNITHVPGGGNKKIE
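Tau K18 P301L fragment (15 uM unlabeled plus 0.24 uM Alexa 594-labeled) in 100 mM sodium acetate pH 7 with compound, fibrillization induced by 20 uM heparin for 6 hr at 37 C. Thioflavin T (30 uM) added, fluorescence read after 1 hr (ex 450, em 510 nm).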
Tau FP inhib = qHTS for Inhibitors of Tau Fibril Formation, Fluorescence Polarization; Microtubule-associated protein tau (Homo sapiens), P10636; K18 P301L tau heparin fibrillization, Alexa594 FP, 6 h; Potency, µM (titrated, usually from 57.7 µM), without a hit: at the top dose activity, negative = inhibition, hits mostly inhibitors; 280,000 tested, 0.39% active; AID 1468, 2008; also: nearly all actives have a fitted effect of over 55% in size
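Quantitative HTS format: compounds meet 15 uM recombinant K18 P301L tau and Alexa 594-tau tracer in 100 mM sodium acetate pH 7; 20 uM heparin triggers fibrillization at 37 C over 6 hr; FP gives the signal.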
RGS12 GoLoco inh = qHTS Assay for Inhibitors of RGS12 GoLoco Motif Activity (Red Fluorophore); Gai1:RGS12 GoLoco peptide FP, rhodamine, 10 min; Potency, µM (titrated, usually from 61.6 µM), without a hit: at the top dose activity, negative = inhibition, actives largely listed as inhibitors; 230,000 tested, 0.44% active; AID 880, 2007; active = well fitted inhibition curve with a large enough effect, not every such curve was filed as active; inactive = no such curve, though single readings can be large or run the other way; also: nearly all actives have a fitted effect of over 30% in size
TR SRC2 fluor cs = Total Fluorescence Counterscreen for Inhibitors of the Interaction of Thyroid Hormone Receptor and Steroid Receptor Coregulator 2; Potency, µM (top dose mostly 106 µM), for the others: at the top dose fluorescence change, negative = quenching; 280,000 tested, 0.29% active; TRb/SRC2 Texas Red total fluorescence interference; active = well fitted curve in either direction with a large enough effect; inconclusive = small, poorly fitted or top-dose-only effect
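Human TRβ ligand-binding domain (0.6 uM) and Texas Red SRC2 peptide (20 nM) in Tris buffer with 1 uM T3 and 5% DMSO were incubated with pinned compound for 5 hr at ambient temperature. Total fluorescence was computed as S + 2P (555/632 nm).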
Tau fluor counter = Counterscreen qHTS for Inhibitors of Tau Fibril Formation, Fluorescence Polarization. tau K18 P301L (four-repeat tau fragment) Alexa594 fluorescence, heparin fibrillization. Potency, µM (series often up to 57.7 µM), without a hit: top-dose activity change, negative = decrease. 280,000 tested, 0.93% active; also: nearly all actives have a fitted effect of over 55% in size
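Human K18 P301L tau (15 uM unlabeled plus 0.24 uM Alexa 594-labeled, final) in 100 mM sodium acetate pH 7 was mixed with compound and 20 uM heparin and incubated 6 hr at 37 C.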
TRb SRC2 PPI = qHTS for Inhibitors of the Interaction of Thyroid Hormone Receptor and Steroid Receptor Coregulator 2. TRbeta-SRC2 peptide binding, fluorescence polarization; receptor liganded with 1 µM T3. Potency, µM (titrated, usually from 106 µM), for inactives: top-dose activity change, negative = inhibition, hits mostly inhibitors. 280,000 tested, 0.065% active. AID 1469, 2008;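 also: plate controls were bound peptide for no effect and peptide without receptor for full effect; nearly all actives have a fitted effect of over 50% in size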
Target sequence (P10828 whole entry, looked up): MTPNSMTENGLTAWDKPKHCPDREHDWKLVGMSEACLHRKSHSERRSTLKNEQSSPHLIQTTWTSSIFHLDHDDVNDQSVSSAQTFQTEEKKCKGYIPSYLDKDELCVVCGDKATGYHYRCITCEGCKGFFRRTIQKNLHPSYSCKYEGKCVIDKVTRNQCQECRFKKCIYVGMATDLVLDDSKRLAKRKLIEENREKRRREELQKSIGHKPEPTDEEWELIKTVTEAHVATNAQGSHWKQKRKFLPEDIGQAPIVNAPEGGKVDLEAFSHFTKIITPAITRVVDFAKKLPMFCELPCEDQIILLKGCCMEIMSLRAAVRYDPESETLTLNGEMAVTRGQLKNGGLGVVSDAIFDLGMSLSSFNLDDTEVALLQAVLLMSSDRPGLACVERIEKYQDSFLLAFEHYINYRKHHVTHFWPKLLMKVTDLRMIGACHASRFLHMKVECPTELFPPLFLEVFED
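TRb LBD 0.6 uM + Texas Red SRC2 peptide 20 nM, 1 uM T3, Tris buffer w/ 5% DMSO; compound pinned, 5 h RT; FP read ex 555/em 632; normalized to unbound and bound controls.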
Starred values were filed as active, the others as inactive; ? = inconclusive; · = no result given; [ ] = remark or other dose. Unless noted, calls follow the shape of the dose curve; as a rule, active = well fitted curve in the direction sought with a large enough effect; inconclusive = small, poorly fitted or top-dose-only effect, or another doubt; inactive = no such curve, though single readings can be large; an effect the other way counts as inactive or inconclusive. Unless noted, % is scaled to controls: 0 for no effect and ±100 for the full control effect; potency is read from the fitted curve at half-maximal effect.

SMILES	Tau fibril ThT	Tau FP inhib	RGS12 GoLoco inh	TR SRC2 fluor cs	Tau fluor counter	TRb SRC2 PPI
COc1ccc(-c2cc(-c3cc(F)ccc3O)[nH]n2)cc1OC	?	?	9%	-6%	25µM*[quencher]	14%
CCOC(=O)C1=C(C)N(c2ccccc2)C(=O)/C1=C\c1ccc(O)c(OC)c1	·	35µM*	-35%	-4%	25µM*[quencher]	8%
O=C(Cn1cc(/C=C\[N+](=O)[O-])c2ccccc21)Nc1ccccc1	·	-5%	7%	-4%	-23%	-1%
COC1=C(N)C(=O)c2nc(-c3nc(C(=O)O)c(C)c(-c4ccc(OC)c(OC)c4O)c3N)ccc2C1=O	16µM*	?	7%	-5%	?	-13%
Cn1c(-c2ccccc2)c(/C=N/NC(=O)c2ccc(O)cc2)c2ccccc21	?	2%	6%	1%	20µM*[quencher]	2%
O=C(Nc1ccc(Br)c(C(F)(F)F)c1)c1ccccc1	-18%	?	4%	-2%	?	-2%
CC(C)(C)N(Cc1cc2ccccc2[nH]c1=O)C(=O)c1ccco1	-4%	5%	-8%	0%	-3%	-5%
O=C(CNCc1ccc(Cl)cc1)NCc1ccco1	-4%	6%	2%	0%	0%	2%
O=S(=O)(Nc1cc(Sc2cccc3cccnc23)c(O)c2ccccc12)c1ccc(F)cc1	13µM*	28µM*	-6%	-9%	14µM*[quencher]	?
Cc1cc(N2CCN(C)CC2)nc2ccc(NC(=O)c3ccc(C(C)(C)C)cc3)cc12	?	13%	·	-2%	?	0%
CCCCN(CCCC)CC(O)Cn1cc(/C=C/C(=O)c2ccccc2)c2ccccc21 (stereo not drawn)	?	-7%	·	-2%	?	-7%
CCOC(=O)c1c(C)c(C)n(Cc2cccc(OC)c2OC)c1C	25µM*	?	20%	-1%	-27%	0%
Cc1ccc(-n2nnc3c(=O)n(Cc4ccccc4C)cnc32)cc1	-9%	3%	-14%	-1%	-9%	3%
COc1cc(Nc2nc(SCC(=O)c3ccc(Cl)c(Cl)c3)nc3ccccc23)cc(OC)c1	2%	14µM*	·	1%	?	6%
CN(C)c1ccc(NC(=O)c2cccc(C(=O)Nc3ccc(N(C)C)cc3)n2)cc1	16µM*	6%	18%	4%	?	-7%
Cc1ccc(CNC(=O)Cn2c(=O)cc(C)c3c(C)nn(-c4cccc(F)c4)c32)cc1	3%	-17%	·	3%	-8%	-1%
O=C1Nc2ccc(Br)cc2C1(O)Cc1ccccn1 (stereo not drawn)	2%	-5%	16%	1%	-3%	11%
CN1/C(=C/C(=S)NC(=O)C2(C)CC2(Cl)Cl)C(C)(C)c2ccccc21 (stereo not drawn)	13µM*	-10%	196%	7%	-18%	1%
CNC(=O)/C(C#N)=C\c1ccc(CNS(=O)(=O)c2ccccc2)o1	1%	-6%	8%	-1%	8%	-3%
COC(=O)C(N)Cc1ccc(O)cc1 (stereo not drawn)	-2%	4%	1%	0%	-4%	8%
Cc1cc([N+](=O)[O-])nn1CCCC(=O)Nc1cc(Oc2ccc(F)cc2)cc([N+](=O)[O-])c1	-5%	3%	-1%	11%	-3%	11%
Cc1ccc(N(C)S(=O)(=O)c2ccc3[nH]c4c(c3c2)CCCC4)cc1	-5%	5%	·	5%	14µM*[quencher]	3%
Cc1ccc(NC(=O)c2nn(C)c3c2CS(=O)(=O)c2ccccc2-3)c(Cl)c1	-14%	-3%	·	?	-11%	-8%
COc1ccc(-n2c(C)cc(/C=C/c3nc(O)c([N+](=O)[O-])c(=O)[nH]3)c2C)cc1	16µM*	2%	16%	-5%	-7%	0%
CCn1c(-c2cc(-c3ccccc3)sc2N)n[nH]c1=S	?	10%	8%	-1%	14µM*[quencher]	-8%
SMILES	Tau fibril ThT	Tau FP inhib	RGS12 GoLoco inh	TR SRC2 fluor cs	Tau fluor counter	TRb SRC2 PPI
COc1ccc(Cl)cc1Nc1nc(-c2sc(NC(=O)c3ccccc3)nc2C)cs1	?	9%	23%	-3%	?	8%
COc1ccccc1NC(=O)N1CCOc2ccccc21	?	4%	·	-6%	13µM*[quencher]	-2%
O=C(COc1ccccc1-c1ccccc1)N/N=C/c1ccccn1	?	-1%	10%	-3%	-15%	-9%
CC1=C(C#N)C(=O)OC(C)(C)C1	2%	7%	-46%	45µM*[fluorescent]	10%	?
C=CCn1c(O)c(N=NC(=O)CNC(=O)/C=C/c2ccc(OC)cc2)c2ccccc21	13µM*	-14%	4%	-2%	-24%	-1%
CCSc1nn(CC(=O)Nc2cccc(CC)c2)c(N)c1S(=O)(=O)c1ccccc1	-7%	?	·	-1%	18µM*[quencher]	11%
Cc1nn(-c2ccccc2)c2c1C1(C(=O)N(C(C)C)c3ccccc31)C(C#N)=C(N)O2 (stereo not drawn)	25µM*	?	12%	-4%	?	-3%
CCOC(=O)c1cccc(NC(=O)CSc2nnc(-c3ccoc3C)n2CCOC)c1	-18%	-3%	2%	-4%	-12%	-3%
O=C(/C=C/c1ccc([N+](=O)[O-])cc1)N1CCN(c2ccccc2F)CC1	-3%	10%	8%	-2%	5%	0%
COc1ccccc1N=C1SC(C(=O)Nc2cccc(Cl)c2Cl)C(N)=C1C(N)=O (stereo not drawn)	25µM*	?	0%	-3%	18µM*[quencher]	0%
CCOc1ccc(S(=O)(=O)Nc2ccc3oc(C)c(C(=O)OC(C)C)c3c2)cc1	-4%	-11%	·	-3%	?	-1%
Cc1c(NC(=O)Nc2ccc(Cl)c(Cl)c2)sc2nc3n(c(=O)c12)CCC(C)CC3 (stereo not drawn)	-1%	?	·	-1%	?	3%
CCOC(=O)Cc1csc(NC(=O)c2sc3nc4ccc(CC)cc4cc3c2N)n1	8.9µM*	3%	43%	-14%	-28%	0%
Cc1cccc(-c2noc(CN(C(C)C)S(=O)(=O)c3ccc(F)cc3)n2)c1	-8%	0%	-8%	-8%	-25%	4%
CC(OC(=O)c1ccncc1)C(=O)Nc1ccc([N+](=O)[O-])cc1Cl (stereo not drawn)	-5%	1%	-10%	-5%	-2%	-15%
CCCc1n(CC(O)COC2CCCCC2)c2ccccc2[n+]1C (stereo not drawn)	0%	-4%	7%	0%	5%	6%
ClC(Cl)(c1nnnn1-c1ccccc1)c1nnnn1-c1ccccc1	11µM*	32µM*	-9%	-3%	-14%	-1%
